Measured values from PubChem BioAssay AID1159580 (chemical genetic matrix, 2015).
In all, about 5,500 compounds went through this assay and about 2,000 (36%) were called active. Roughly 18% stayed inconclusive and do not appear here. Rule as the data show it: active = normalized growth mostly below about 0.91 (no sharp cut-off); inconclusive = no clear call, values can overlap the other calls; inactive = mostly above about 0.92. The list shows a part of the results.

Test: chemical genetic growth profiling, strain panel (AID 1159580);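 also: tested at 20 µM; growth read once vehicle control cultures reached saturation at 30 °C; 1 = growth at the plate median or of vehicle wells; lower values mean less growth of the strain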
Conditions: growth OD

Measured: normalized growth

Clc1ccc(C(OCCN2CCCCC2)c2ccccc2)cc1 (centres undefined)
inactive: S. cerevisiae deletion strains, locus YJR043C, strain POL32, hits give low values 1.02 | S. cerevisiae deletion strains, locus YJR075W, strain HOC1, hits give low values 0.948 | S. cerevisiae deletion strains, locus YKL009W, strain mrt4, hits give low values 0.996 | S. cerevisiae deletion strains, locus YKL068W, hits give low values 1 | S. cerevisiae deletion strains, locus YKL085W, strain MDH1 (second series), hits give low values 0.997 | S. cerevisiae deletion strains, locus YKL085W, strain MDH1, hits give low values 0.997 | S. cerevisiae deletion strains, locus YKL160W, strain elf1, hits give low values 1.02 | S. cerevisiae deletion strains, locus YKL190W, strain CNB1, hits give low values 1.01 | S. cerevisiae deletion strains, locus YKR001C, strain vps1, hits give low values 0.994 | S. cerevisiae deletion strains, locus YKR026C, strain gcn3, hits give low values 1.02 | S. cerevisiae deletion strains, locus YKR091W, strain srl3, hits give low values 1.02 | S. cerevisiae deletion strains, locus YLL001W, strain dnm1, hits give low values 1.02 | S. cerevisiae deletion strains, locus YLL026W, hits give low values 1.02 | S. cerevisiae deletion strains, locus YLL041C, strain sdh2, hits give low values 1.01 | S. cerevisiae deletion strains, locus YLR027C, strain aat2, hits give low values 1.02 | S. cerevisiae deletion strains, locus YLR039C, strain RIC1, hits give low values 1.26 | S. cerevisiae deletion strains, locus YLR058C, strain SHM2, hits give low values 1 | S. cerevisiae deletion strains, locus YLR102C, strain apc9, hits give low values 0.999 | S. cerevisiae deletion strains, locus YLR221C, strain rsa3, hits give low values 1.01 | S. cerevisiae deletion strains, locus YLR258W, strain gsy2, hits give low values 1.02 | S. cerevisiae deletion strains, locus YLR262C, strain YPT6 (second series), hits give low values 1.07 | S. cerevisiae deletion strains, locus YLR262C, strain YPT6, hits give low values 1.27 | S. cerevisiae deletion strains, locus YLR268W, strain sec22, hits give low values 0.96 | S. cerevisiae deletion strains, locus YLR320W, strain mms22, hits give low values 1.01 | S. cerevisiae deletion strains, locus YLR330W, strain CHS5, hits give low values 1.01 | S. cerevisiae deletion strains, locus YLR342W, strain FKS1 (second series), hits give low values 0.907 | S. cerevisiae deletion strains, locus YLR342W, strain FKS1, hits give low values 1.04 | S. cerevisiae deletion strains, locus YLR357W, strain rsc2, hits give low values 1.02 | S. cerevisiae deletion strains, locus YLR370C, strain arc18, hits give low values 1 | S. cerevisiae deletion strains, locus YLR371W, strain rom2, hits give low values 1.01 | S. cerevisiae deletion strains, locus YLR384C, strain iki3, hits give low values 1.01 | S. cerevisiae deletion strains, locus YLR418C, strain cdc73, hits give low values 0.852 | S. cerevisiae deletion strains, locus YML016C, strain PPZ1, hits give low values 0.999 | S. cerevisiae deletion strains, locus YML032C, strain rad52, hits give low values 0.979 | S. cerevisiae deletion strains, locus YML120C, strain ndi1, hits give low values 1.01 | S. cerevisiae deletion strains, locus YML124C, strain tub3, hits give low values 1.01 | S. cerevisiae deletion strains, locus YMR058W, strain fet3, hits give low values 1.02 | S. cerevisiae deletion strains, locus YMR078C, strain ctf18, hits give low values 1 | S. cerevisiae deletion strains, locus YMR125W, strain sto1, hits give low values 1.03 | S. cerevisiae deletion strains, locus YMR129W, hits give low values 1.03 | S. cerevisiae deletion strains, locus YMR205C, strain PFK2, hits give low values 1.01 | S. cerevisiae deletion strains, locus YMR223W, strain ubp8, hits give low values 0.987 | S. cerevisiae deletion strains, locus YMR231W, strain pep5, hits give low values 1.02 | S. cerevisiae deletion strains, locus YMR263W, strain SAP30, hits give low values 0.977 | S. cerevisiae deletion strains, locus YMR307W, strain GAS1, hits give low values 1.12 | S. cerevisiae deletion strains, locus YNL067W, strain RPL9B, hits give low values 0.98 | S. cerevisiae deletion strains, locus YNL071W, strain lat1, hits give low values 1.02 | S. cerevisiae deletion strains, locus YNL128W, strain TEP1, hits give low values 0.955 | S. cerevisiae deletion strains, locus YNL153C, strain GIM3, hits give low values 0.971 | S. cerevisiae deletion strains, locus YNL209W, strain ssb2, hits give low values 1.03 | S. cerevisiae deletion strains, locus YNL233W, strain BNI4, hits give low values 0.986 | S. cerevisiae deletion strains, locus YNL248C, strain rpa49, hits give low values 1.03 | S. cerevisiae deletion strains, locus YNL250W, strain rad50, hits give low values 0.991 | S. cerevisiae deletion strains, locus YNL271C, strain bni1, hits give low values 0.997 | S. cerevisiae deletion strains, locus YNL298W, strain CLA4, hits give low values 1 | S. cerevisiae deletion strains, locus YNL307C, strain MCK1, hits give low values 0.992 | S. cerevisiae deletion strains, locus YNL322C, strain KRE1 (second series), hits give low values 1.03 | S. cerevisiae deletion strains, locus YNL322C, strain KRE1, hits give low values 1.01 | S. cerevisiae deletion strains, locus YNR049C, strain mso1, hits give low values 0.999 | S. cerevisiae deletion strains, locus YNR052C, strain pop2, hits give low values 0.965 | S. cerevisiae deletion strains, locus YOL006C, strain TOP1, hits give low values 0.592 | S. cerevisiae deletion strains, locus YOL012C, strain htz1 0.731 | S. cerevisiae deletion strains, locus YOL147C, strain pex11, hits give low values 0.997 | S. cerevisiae deletion strains, locus YOR001W, strain rrp6, hits give low values 1.02 | S. cerevisiae deletion strains, locus YOR061W, strain CKA2, hits give low values 1 | S. cerevisiae deletion strains, locus YOR069W, strain VPS5, hits give low values 0.997 | S. cerevisiae deletion strains, locus YOR070C, strain gyp1, hits give low values 1.03 | S. cerevisiae deletion strains, locus YOR080W, strain dia2, hits give low values 1.02 | S. cerevisiae deletion strains, locus YOR083W, strain WHI5, hits give low values 1.02 | S. cerevisiae deletion strains, locus YOR106W, strain vam3, hits give low values 1.01 | S. cerevisiae deletion strains, locus YOR136W, strain idh2, hits give low values 1 | S. cerevisiae deletion strains, locus YOR144C, strain elg1, hits give low values 1 | S. cerevisiae deletion strains, locus YOR184W, strain ser1, hits give low values 1.04 | S. cerevisiae deletion strains, locus YOR265W, strain rbl2, hits give low values 1.01 | S. cerevisiae deletion strains, locus YOR270C, strain vph1, hits give low values 0.797 | S. cerevisiae deletion strains, locus YOR290C, strain snf2, hits give low values 1.01 | S. cerevisiae deletion strains, locus YOR316C, strain cot1, hits give low values 1 | S. cerevisiae deletion strains, locus YPL051W, strain arl3, hits give low values 1.01 | S. cerevisiae deletion strains, locus YPL055C, strain LGE1, hits give low values 0.958 | S. cerevisiae deletion strains, locus YPL078C, strain atp4, hits give low values 1.02 | S. cerevisiae deletion strains, locus YPL106C, strain sse1, hits give low values 1.02 | S. cerevisiae deletion strains, locus YPL240C, strain hsp82, hits give low values 1.01 | S. cerevisiae deletion strains, locus YPL241C, strain CIN2, hits give low values 1 | S. cerevisiae deletion strains, locus YPR119W, strain clb2, hits give low values 1 | S. cerevisiae deletion strains, locus YPR141C, strain kar3, hits give low values 0.993 | S. cerevisiae deletion strains, locus YPR163C, strain tif3, hits give low values 0.981 | S. cerevisiae deletion strains, locus YPR167C, strain met16, hits give low values 1 | S. cerevisiae deletion strains, strain wtn01, hits give low values 0.974 | S. cerevisiae strains, strain wild type, hits give low values 0.988
